Measured values taken from PubChem BioAssay AID1159580 (chemical genetic matrix, 2015).
About 2,000 (36%) of roughly 5,500 compounds were called active. Not shown: some 18% with an inconclusive outcome. No stated cut-off is given here; in the data, active means normalized growth mostly below about 0.91 (no sharp cut-off); inconclusive means no clear call, values can overlap the other calls; inactive means mostly above about 0.92. This is one part of the list.

Experiment: chemical genetic growth profiling, strain panel (AID 1159580);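 further: tested at 20 µM; growth read once vehicle control cultures reached saturation at 30 °C; 1 = growth at the plate median or of vehicle wells; lower values mean less growth of the strain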
Settings: growth OD

Measured: normalized growth

COc1cc2c(cc1OC)[C@@H]1C(=O)c3ccc4c(c3O[C@@H]1CO2)CC(C(C)C)O4 (stereo partly drawn)
inactive: S. cerevisiae deletion strains, locus YKL009W, strain mrt4, hits give low values 1.01 | S. cerevisiae deletion strains, locus YKL068W, hits give low values 0.999 | S. cerevisiae deletion strains, locus YKL085W, strain MDH1 (second series), hits give low values 0.999 | S. cerevisiae deletion strains, locus YKL085W, strain MDH1, hits give low values 0.999 | S. cerevisiae deletion strains, locus YKL160W, strain elf1, hits give low values 0.978 | S. cerevisiae deletion strains, locus YKL190W, strain CNB1, hits give low values 0.998 | S. cerevisiae deletion strains, locus YKR026C, strain gcn3, hits give low values 0.991 | S. cerevisiae deletion strains, locus YKR091W, strain srl3, hits give low values 0.997 | S. cerevisiae deletion strains, locus YLL001W, strain dnm1, hits give low values 0.943 | S. cerevisiae deletion strains, locus YLL026W, hits give low values 0.98 | S. cerevisiae deletion strains, locus YLL041C, strain sdh2, hits give low values 1 | S. cerevisiae deletion strains, locus YLR027C, strain aat2, hits give low values 0.935 | S. cerevisiae deletion strains, locus YLR039C, strain RIC1, hits give low values 0.849 | S. cerevisiae deletion strains, locus YLR058C, strain SHM2, hits give low values 0.987 | S. cerevisiae deletion strains, locus YLR102C, strain apc9, hits give low values 1.01 | S. cerevisiae deletion strains, locus YLR113W, strain HOG1, hits give low values 1.02 | S. cerevisiae deletion strains, locus YLR221C, strain rsa3, hits give low values 0.966 | S. cerevisiae deletion strains, locus YLR258W, strain gsy2, hits give low values 0.985 | S. cerevisiae deletion strains, locus YLR262C, strain YPT6 (second series), hits give low values 0.897 | S. cerevisiae deletion strains, locus YLR262C, strain YPT6, hits give low values 0.822 | S. cerevisiae deletion strains, locus YLR268W, strain sec22, hits give low values 0.976 | S. cerevisiae deletion strains, locus YLR320W, strain mms22, hits give low values 0.923 | S. cerevisiae deletion strains, locus YLR330W, strain CHS5, hits give low values 1 | S. cerevisiae deletion strains, locus YLR342W, strain FKS1 (second series), hits give low values 0.999 | S. cerevisiae deletion strains, locus YLR342W, strain FKS1, hits give low values 0.975 | S. cerevisiae deletion strains, locus YLR357W, strain rsc2, hits give low values 0.958 | S. cerevisiae deletion strains, locus YLR370C, strain arc18, hits give low values 0.984 | S. cerevisiae deletion strains, locus YLR371W, strain rom2, hits give low values 1 | S. cerevisiae deletion strains, locus YLR384C, strain iki3, hits give low values 0.981 | S. cerevisiae deletion strains, locus YLR418C, strain cdc73, hits give low values 0.921 | S. cerevisiae deletion strains, locus YML016C, strain PPZ1, hits give low values 1 | S. cerevisiae deletion strains, locus YML032C, strain rad52, hits give low values 1 | S. cerevisiae deletion strains, locus YML120C, strain ndi1, hits give low values 0.986 | S. cerevisiae deletion strains, locus YML124C, strain tub3, hits give low values 0.999 | S. cerevisiae deletion strains, locus YMR058W, strain fet3, hits give low values 0.983 | S. cerevisiae deletion strains, locus YMR078C, strain ctf18, hits give low values 0.996 | S. cerevisiae deletion strains, locus YMR125W, strain sto1, hits give low values 0.99 | S. cerevisiae deletion strains, locus YMR129W, hits give low values 0.979 | S. cerevisiae deletion strains, locus YMR205C, strain PFK2, hits give low values 0.924 | S. cerevisiae deletion strains, locus YMR223W, strain ubp8, hits give low values 1 | S. cerevisiae deletion strains, locus YMR231W, strain pep5, hits give low values 0.992 | S. cerevisiae deletion strains, locus YMR263W, strain SAP30, hits give low values 1 | S. cerevisiae deletion strains, locus YMR307W, strain GAS1, hits give low values 0.872 | S. cerevisiae deletion strains, locus YNL067W, strain RPL9B, hits give low values 0.993 | S. cerevisiae deletion strains, locus YNL071W, strain lat1, hits give low values 0.93 | S. cerevisiae deletion strains, locus YNL183C, strain NPR1, hits give low values 0.983 | S. cerevisiae deletion strains, locus YNL209W, strain ssb2, hits give low values 0.995 | S. cerevisiae deletion strains, locus YNL233W, strain BNI4, hits give low values 0.986 | S. cerevisiae deletion strains, locus YNL248C, strain rpa49, hits give low values 0.98 | S. cerevisiae deletion strains, locus YNL250W, strain rad50, hits give low values 1 | S. cerevisiae deletion strains, locus YNL271C, strain bni1, hits give low values 1.02 | S. cerevisiae deletion strains, locus YNL298W, strain CLA4, hits give low values 1.01 | S. cerevisiae deletion strains, locus YNL307C, strain MCK1, hits give low values 0.986 | S. cerevisiae deletion strains, locus YNL322C, strain KRE1 (second series), hits give low values 0.985 | S. cerevisiae deletion strains, locus YNR049C, strain mso1, hits give low values 0.997 | S. cerevisiae deletion strains, locus YNR052C, strain pop2, hits give low values 1.01 | S. cerevisiae deletion strains, locus YOL006C, strain TOP1, hits give low values 0.897 | S. cerevisiae deletion strains, locus YOL012C, strain htz1 1.16 | S. cerevisiae deletion strains, locus YOL147C, strain pex11, hits give low values 0.999 | S. cerevisiae deletion strains, locus YOR001W, strain rrp6, hits give low values 0.966 | S. cerevisiae deletion strains, locus YOR061W, strain CKA2, hits give low values 0.998 | S. cerevisiae deletion strains, locus YOR069W, strain VPS5, hits give low values 1.01 | S. cerevisiae deletion strains, locus YOR070C, strain gyp1, hits give low values 0.961 | S. cerevisiae deletion strains, locus YOR080W, strain dia2, hits give low values 0.974 | S. cerevisiae deletion strains, locus YOR083W, strain WHI5, hits give low values 0.98 | S. cerevisiae deletion strains, locus YOR106W, strain vam3, hits give low values 1.02 | S. cerevisiae deletion strains, locus YOR136W, strain idh2, hits give low values 1 | S. cerevisiae deletion strains, locus YOR144C, strain elg1, hits give low values 0.992 | S. cerevisiae deletion strains, locus YOR184W, strain ser1, hits give low values 0.925 | S. cerevisiae deletion strains, locus YOR231W, strain MKK1, hits give low values 1.05 | S. cerevisiae deletion strains, locus YOR265W, strain rbl2, hits give low values 0.989 | S. cerevisiae deletion strains, locus YOR270C, strain vph1, hits give low values 0.939 | S. cerevisiae deletion strains, locus YOR290C, strain snf2, hits give low values 0.989 | S. cerevisiae deletion strains, locus YOR316C, strain cot1, hits give low values 0.999 | S. cerevisiae deletion strains, locus YPL051W, strain arl3, hits give low values 0.941 | S. cerevisiae deletion strains, locus YPL055C, strain LGE1, hits give low values 0.929 | S. cerevisiae deletion strains, locus YPL078C, strain atp4, hits give low values 0.982 | S. cerevisiae deletion strains, locus YPL106C, strain sse1, hits give low values 1 | S. cerevisiae deletion strains, locus YPL240C, strain hsp82, hits give low values 1.01 | S. cerevisiae deletion strains, locus YPL241C, strain CIN2, hits give low values 1 | S. cerevisiae deletion strains, locus YPL256C, strain CLN2, hits give low values 1.05 | S. cerevisiae deletion strains, locus YPR119W, strain clb2, hits give low values 1 | S. cerevisiae deletion strains, locus YPR141C, strain kar3, hits give low values 1 | S. cerevisiae deletion strains, locus YPR163C, strain tif3, hits give low values 1.01 | S. cerevisiae deletion strains, locus YPR167C, strain met16, hits give low values 1 | S. cerevisiae deletion strains, strain wtn01, hits give low values 1.01 | S. cerevisiae strains, strain wild type, hits give low values 0.987
active: S. cerevisiae deletion strains, locus YKR001C, strain vps1, hits give low values 0.849
